This is a sample that favours compounds with a hit; in the whole collection about 2.3% have one here.
Gli-Sufu antag – Gli-Sufu pathway antagonism; 0.74% of 340,000 active; Sufu-KO-LIGHT fibroblasts, Gli luciferase reporter luminescence; inhibition, % at 5 µM;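 active = inhibition above about 55%, limit read from the data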;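 note: 0% = DMSO-treated cells and 100% = wells with medium but no cells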
Jurkat NFkB inh – lowers PMA/ionomycin-induced NF-kB signal in Jurkat cells. 0.53% of 330,000 active. PMA/ionomycin-induced NF-kB luciferase reporter, luminescence. inhibition, % at 4 µM; in the data active = inhibition above about 50%
aSyn UTR inh – MLPCN primary screen, SNCA 5' untranslated region; alpha-synuclein 5'UTR reporter, inhibitor activity; inhibition, % (tested at 7.5 µM); 0.82% of 300,000 active; in the data active = inhibition above about 60%; inconclusive = no clear call, values can overlap the other calls;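 note: H4 neuroglioblastoma cells stably carrying SNCA 5'UTR luciferase fusion; 0% = DMSO wells and 100% = positive control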
697 NFkB inh – lowers PMA/ionomycin-induced NF-kB signal in 697 B cells; 697 B-cell NF-kB luciferase reporter, 16 h; inhibition, % at 4 µM; 0.33% of 330,000 active; in the data active = inhibition above about 35%
Shn3 3UTR inh – reduces Shn3 3'UTR luciferase signal in osteoblasts; Clone20 osteoblast Shn3 3'UTR firefly luciferase, 24 h; inhibition, % at 12.5 µM; 0.52% of 360,000 active; AID 588674;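 active = mean inhibition of at least 75% with every replicate also reaching 75%; inconclusive = mean inhibition at least 75% but some replicate below; inactive = mean inhibition below 75%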;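 note: 0% = median of neutral control wells and 100% = pilot-screen positive control compound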
TAG inh – triacylglycerol accumulation inhibition; H9c2 cells, Nile Red lipid (TAG) fluorescence; cells loaded with 200 µM oleic acid; inhibition, % at 12.5 µM; 0.66% of 230,000 active;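 active = pattern-corrected inhibition of lipid staining of at least 50% with the nuclear-stain viability signal not falling by more than 50%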;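 note: 0% = DMSO wells and 100% = triacsin C control wells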
Gli-Sufu confirm – confirmation of Gli-SUFU pathway antagonists. Sufu-KO-LIGHT cells, Gli luciferase reporter, luminescence. inhibition, % at 5 µM. AID 602428. shares compounds with Gli-Sufu antag. 40% of 2,500 active;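 active = mean inhibition at 5 µM reaching about 45%, limit read from the data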;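 note: plate controls were DMSO-treated cells for no effect and wells lacking cells for full effect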
Gli cytotox – counter-screen for Gli-SUFU antagonists: cytotoxicity; shares compounds with Gli-Sufu antag; Sufu-KO-LIGHT cells cytotoxicity, ATP luminescence; cytotoxicity, % at 5 µM; 32% of 2,500 active;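 active = mean cytotoxicity at 5 µM above about 25%, limit read from the data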;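 note: cells exposed to compound overnight for roughly 16 to 18 hours; plate controls were DMSO wells with cells for no effect and medium without cells for full effect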
Wnt3a counter – Wnt3a reporter inhibition counter-screen | shares compounds with Gli-Sufu antag | Wnt-LIGHT cells, Wnt3a-driven luciferase reporter, luminescence | inhibition, % at 6.25 µM | 20% of 2,500 active;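 active = mean inhibition above about 25%, limit read from the data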
* hit, by the source's call; ? = inconclusive; . = no result shown; ! = not confirmed by another sample.

SMILES	Gli-Sufu antag	Jurkat NFkB inh	aSyn UTR inh	697 NFkB inh	Shn3 3UTR inh	TAG inh	Gli-Sufu confirm	Gli cytotox	Wnt3a counter
COc1ccc(Cc2nnc(N/N=C/c3ccc(O)cc3)[nH]c2=O)cc1OC	82*	15	82*	-53	88*	.	85*	29*	73*
CCC(CC)c1nnc(NC(=O)COc2ccc3c(C)cc(=O)oc3c2)s1	6	-19	6	-7	15	.	.	.	.
COc1ccc(C(=O)N/N=C/c2ccc(OC)c(COc3c(F)c(F)cc(F)c3F)c2)cc1	8	3	.	-4	7	13	.	.	.
O=[N+]([O-])c1cccc(-c2nnc(C34CC5CC(CC(C5)C3)C4)o2)c1	77*	-9	-7	-1	-4	.	11	7	-14
CCOc1ccc2nc(NC(=O)CN3CCN(CC)CC3)sc2c1	4	-21	-32	7	-14	.	.	.	.
CCN(CCCNC(=O)c1cc2c(-c3cccc(OC)c3)nn(C)c2s1)Cc1ccccc1	59*	2	-32	-6	79	.	16	7	-31
CCOCCCNC(=O)c1cc2sc(Cl)cc2n1CC	59*	-15	11	-13	-2	.	20	12	-48
Cn1c(CCN2CCN(c3ccccn3)CC2)nc2cc(NC(=O)COc3ccc(Cl)cc3)ccc21	61*	27	36	-25	59	.	31	-10	29*
Cc1ccccc1Cn1c(C(=O)OC(C)C)cc2c1ccn2C	11	9	13	12	-3	35	.	.	.
Cc1ccc(S(=O)(=O)c2nc(-c3ccco3)oc2NCC2CCCO2)cc1 (stereo not drawn)	-6	.	.	.	-9	-7	.	.	.
O=C(O)c1ccc2c(c1)nnn2C1CCCCC1	-8	-2	14	-16	-13	19	.	.	.
CCc1nc2ccc(C(=O)NCCCN3CCN(c4ccccc4F)CC3)cc2nc1CC	55	-2	2	5	57	.	18	27*	-42
COc1cc(C(=O)Nc2ccc(NC(=O)C3CC3)nc2)cc(OC)c1OC	-2	7	16	-15	8	26	.	.	.
CSc1nc2[nH]c3c(c2c2nncn12)CC(C)(C)OC3	98*	-6	-8	15	-1	1	27	5	-15
O=C(Nc1ccc(Oc2ccccc2)nc1)C1CCN(Cc2ccccc2)CC1	65*	7	10	6	10	-7	17	3	-13
Cc1ccc(S(=O)(=O)N(CC2CO2)c2cccc([N+](=O)[O-])c2)cc1 (stereo not drawn)	-16	17	-1	15	-2	.	.	.	.
CN1CCN(/C=N/c2sc3c(c2C#N)CCCCC3)CC1	80*	-99	-147	-118	-61	-18	-31	7	-196
CS(=O)(=O)N(CC(=O)NC1CCCCCC1)Cc1ccc(Cl)cc1	59*	-18	9	4	7	.	28	3	7
COc1cc(-c2cc3nc(NCCc4ccncc4)ccn3n2)cc(OC)c1OC	.	.	.	.	-3	23	.	.	.
C#CCN(C[C@H]1[C@H](OC(=O)NCc2ccccc2)[C@H](OC(=O)NCc2ccccc2)C[C@@H](C(=O)OC)[C@H]1C(=O)OC)S(=O)(=O)c1ccc(C)cc1	.	.	.	.	19	49	.	.	.
CC1CN(C(=O)CCc2cc(C(C)(C)C)c(O)c(C(C)(C)C)c2)CC(C)O1 (stereo not drawn)	66*	7	-3	6	82	2	86*	31*	29*
COc1ccc(N(C(=O)c2ccco2)C(C(=O)NC2CCCC2)c2ccc(C)cc2)c(OC)c1 (stereo not drawn)	4	10	10	-1	-5	.	.	.	.
CC(C)(C)C(=O)Nc1ccccc1C(=O)NCCCn1ccnc1	2	3	-1	9	-16	0	.	.	.
O=C(CCNS(=O)(=O)c1c(Cl)cccc1Cl)OCC(=O)c1ccccc1F	-2	-15	-4	12	-23	.	.	.	.
CCOC(=O)CNC1CC(=O)N(c2ccc(Br)cc2)C1=O (stereo not drawn)	77*	-6	10	-11	1	-8	15	14	-9
SMILES	Gli-Sufu antag	Jurkat NFkB inh	aSyn UTR inh	697 NFkB inh	Shn3 3UTR inh	TAG inh	Gli-Sufu confirm	Gli cytotox	Wnt3a counter
Cc1ccc(C(=O)N2CCN3C(=O)c4ccccc4C23c2ccc(Cl)cc2)cc1 (stereo not drawn)	56*	24	-69	-8	-46	-23	61*	10	-23
Cc1cccc2c(N=NC(=O)c3ccc(NS(=O)(=O)c4cccs4)cc3)c(O)[nH]c12	-50	-18	.	-82	-85	10	.	.	.
CCOc1ccc(CN(C)c2ccc(S(=O)(=O)N3CCN(C)CC3)cc2[N+](=O)[O-])cc1OC	59*	-4	.	-37	80	-23	25	9	5
Cn1c(=O)c2c(nc(NCCOc3ccc(C(C)(C)C)cc3)n2C)n(C)c1=O	64*	35	8	-28	17	.	47*	8	7
Cc1ccc(Nc2ncnc(-n3cccc3)n2)cc1Cl	-72	-95	-125	-151	-153	-7	.	.	.
CCOC(=O)CN(C(=O)CSc1nnc(-c2cccc(OC)c2)o1)c1ccc(F)cc1	99*	-5	9	6	5	.	11	11	-36
C[n+]1c2n(c3ccccc31)N=C(c1ccccc1)CS2	60*	0	-48	-29	20	-21	72*	28*	-13
CC1(C)Cc2c(cnn2-c2ccc(F)cc2)C(NC(=O)c2cnccn2)C1 (stereo not drawn)	16	-17	2	-44	-3	2	.	.	.
Cc1cc(C)n(CCC(=O)N2CCc3ccccc32)n1	5	8	20	-12	13	.	.	.	.
CCC1CCCCN1CCCNC(=O)CN1C(=O)c2cccnc2Oc2ccc(Cl)cc21 (stereo not drawn)	5	-11	10	-22	15	.	.	.	.

Screening data deposited in PubChem by several laboratories.
